Sensor-assay potency score (higher = more potent) data for 40 sequences are collected here from the OligoGym collection.
Also: reference of the scale not given here.

The first experiment concerns the target POLH. Nature of the experiment: pooled miR-30 sensor sort-seq; sequence = guide strand. The note with it: shRNA.
TATCAATCTGAAGAGAATCGAG displayed a sensor-assay potency score (higher = more potent) of -0.521.
With TTTAGAGGATTCTTCTAGCTTC, the sensor-assay potency score (higher = more potent) worked out at 0.456.
As for TTGCTTTAGAGGATTCTTCTAG, the sensor-assay potency score (higher = more potent) was -0.177.
Same read-out and setting: the figure for TAACTTCTTAGCATCATCTGCC is 0.509; for TACACGAATGCTCACAACCAGC it is -1.33; for TAACTTTCTGCCTTTCTGCAGC it is -0.259.
In turn, TAGCTTTTGTAGTCTCTCTTGT came in with a sensor-assay potency score (higher = more potent) of -0.253.

A further experiment addresses POLN. The experiment is described as above. The note with it: shRNA.
TTGATCTTGTGAACCTGCCTGT displayed a sensor-assay potency score (higher = more potent) of 0.754.
Still for that read-out and setting: the figure for TTATAAGAAACCGTTCTCCTGC is 0.596; for TTTTTGGTCAGCAGACAGCTGA it is -1.02; for TGACTTGATCTTGTGAACCTGC it is 0.614.
On the same count and under the same terms, the figure for TTTGTTTACTTGTTTTCTCTGA is -0.00359.
On to TTTACTAACACCACAATTCCTC, for which the sensor-assay potency score (higher = more potent) was -0.28.
On the same count and under the same terms, the figure for TAATGGATGAAGGTCTCGCAGA is -0.869; for TTGCCATAAACCATAATCCTTC it is -1.02.
Same read-out and setting: the figure for TCTATTTGAATGTAGATGCATG is -0.558.
Same read-out and setting: the figure for TTGCTCGTTATAAGAAACCGTT is -0.677; for TTCATTATTTATATTCTCCATT it is -0.758.

For another experiment, the target named is POLR2B. The description is as above. The note with it: shRNA.
The sequence TTTTCTCTTTAGTAACACCAGG yielded a sensor-assay potency score (higher = more potent) of -1.3.
On to TTCTAAAATATCTCTGTCGGAC, for which the sensor-assay potency score (higher = more potent) was -0.797.
The same measure, in the same setting: the figure for TTCTTTTTGTAAAACTTCCTTT is -0.613; for TAAAAGATTAGAAATCTTCTGC it is 0.528; for TAGTGCAACATTCTGTTCTTGG it is 0.768.
With TAGGAACTGATTACAATCCAGC, the sensor-assay potency score (higher = more potent) was -0.664.
Consider TATATGTGGAACAATAAGCTAC, for which the sensor-assay potency score (higher = more potent) was -0.462.
Consider TTTTACAAAATTTATATCCTTC, for which the sensor-assay potency score (higher = more potent) was determined as 0.417.
For AAGATTGCAAACATGAACCTGA, the sensor-assay potency score (higher = more potent) was determined as 0.822.
TATCAAACCATCATCATCCAGC: the sensor-assay potency score (higher = more potent) was -0.225.
For TTTCTCTTTAGTAACACCAGGC, the sensor-assay potency score (higher = more potent) was -0.352.
Sequence TATTATGCAACTGTCTTGGTTT showed a sensor-assay potency score (higher = more potent) of -0.109.

The next experiment has as its target POLR3B. The experiment is described as above. The note with it: shRNA.
In the case of TTAAGTACCACATAGGGTCAGC, the sensor-assay potency score (higher = more potent) was -0.683.
On to TAGCTCATCACAGCAACTGTTG, for which the sensor-assay potency score (higher = more potent) is -0.674.
The sequence TATATGAGTCTGTTGCTCCTTT returned a sensor-assay potency score (higher = more potent) of 0.252.
In turn, TAAATTTTTTGAACAAGTCTTC yielded a sensor-assay potency score (higher = more potent) of -0.054.
Same read-out and setting: the result for TTGACAATTATGTAGGGTCTGC reads -0.266; that for TTTATTAATTGTGTGTTCGTAC, 0.467.
The same measure, in the same setting: the result for TTACATTGAAGCTTTCTTCAAC reads 0.0741.
The sequence TTTCCTTGTAGCAGCATCCAAC registered a sensor-assay potency score (higher = more potent) of -0.877.
On the same count and under the same terms, the figure for TATCCTTTAGGTCACATCCATC is -1.12; for TTGGTGTATCGTTTCAACGTAC it is -0.297.
